Source: PubChem BioAssay (Tox21)
Where “and” joins values, the source holds several entries; their conditions need not be identical. Identical values can stand only once. Unmarked numbers belong to inactive results. Some compounds were tested as several samples or in several runs, with calls that do not always agree. Calls of active or inactive are those of the source. The call rests on the fitted dose curve.

Test: qHTS assay to identify small molecule agonists of the estrogen related receptor (ERR) signaling pathway from Tox21 library (AID 1224849); further: nearly all actives have a fitted effect of over 15% in size
Conditions: ERR reporter cell line, ONE-Glo luciferase, 18 h; at 42.5 µM (top of the series)
Source text: National Center for Advancing Translational Sciences [NCATS]
NIH Chemical Genomics Center [NCGC]
U.S. Environmental Protection Agency [EPA]
National Institutes of Environmental Health Sciences [NIEHS]
National Toxicology Program [NTP]
Estrogen related receptors (ERRs), the first orphan nuclear receptors discovered, play an important role in the control of cellular energy metabolism. ERRs are required for high-energy production in response to the environmental challenges. ERR-alpha was also identified as an adverse marker for breast cancer progression; ERR-alpha-positive tumors have a poor prognosis. To screen and to identify environmental compounds that perturb the ERR signaling pathways could provide valuable information for potential therapeutic or preventive measures in the treatment of metabolic disease. For identifying ERR agonists, ERR cell line (provided by NTP) has been used to screen Tox21 10K library.
The ERR cells were dispensed at 2,000 cells/5 ul/well in 1536-well white plates using a Multidrop dispenser. After the assay plates were incubated at a 37 C/5% CO2 incubator for 6 hours, 23 nL of compounds dissolved in DMSO, positive and negative controls or DMSO only was transferred to the assay plate by a pin tool. The plates were incubated at 37 C for 18 hours. 4 ul/well of One-Glo reagent was added into the assay plates using a Flying Reagent Dispenser. After 30-minute incubation at room temperature, the luminescence intensity in the plates was measured using a ViewLux plate reader.
On the % scale 0 is the no-effect control and ±100 the full control effect.

| SMILES | activity change, positive = activation |
| --- | --- |
| C[C@H]1O[C@@H](O[C@H]2[C@@H](O)C[C@H](O[C@H]3[C@@H](O)C[C@H](O[C@H]4CC[C@@]5(C)[C@H](CC[C@@H]6[C@@H]5C[C@@H](O)[C@]5(C)[C@@H](C7=CC(=O)OC7)CC[C@]65O)C4)O[C@@H]3C)O[C@@H]2C)C[C@H](O)[C@@H]1O | -72.5% (active) |
| C=C(c1ccc(C(=O)O)cc1)c1cc2c(cc1C)C(C)(C)CCC2(C)C | -34.6% |
| CSc1ccc2c(c1)N(CCC1CCCCN1C)c1ccccc1S2 (stereo not given) | -67.5% |

Same assay, conditions: ERR reporter cell line, ONE-Glo luciferase, 18 h; at 92.4 µM (top of the series)

| SMILES | activity change, positive = activation [%] |
| --- | --- |
| C[C@H]1O[C@@H](O[C@H]2[C@@H](O)C[C@H](O[C@H]3[C@@H](O)C[C@H](O[C@H]4CC[C@@]5(C)[C@H](CC[C@@H]6[C@@H]5C[C@@H](O)[C@]5(C)[C@@H](C7=CC(=O)OC7)CC[C@]65O)C4)O[C@@H]3C)O[C@@H]2C)C[C@H](O)[C@@H]1O | -71.3 |
| C=C(c1ccc(C(=O)O)cc1)c1cc2c(cc1C)C(C)(C)CCC2(C)C | -63.5 |
| CSc1ccc2c(c1)N(CCC1CCCCN1C)c1ccccc1S2 (stereo not given) | -73.9 |

Same assay, conditions: ERR reporter cell line, ONE-Glo luciferase, 18 h; at 92.4 µM (top of the series) unless noted

| SMILES | activity change, positive = activation |
| --- | --- |
| Nc1cc(Cl)c([N+](=O)[O-])cc1O | -13.4% |
| CC[N+](CC)(CC)Cc1ccccc1 | -4.7% |
| NC(=O)c1nc(-c2cccc(-c3cc(F)ccc3OCC(F)(F)C(F)(F)F)c2)n[nH]1 | -59.7% |
| CN1CCN(C2Cc3ccccc3Sc3ccc(Cl)cc32)CC1 (stereo not given) | -28.3% [at 42.5 µM] |
| CC1CCCCN1CCCOC(=O)c1ccc(OC2CCCCC2)cc1 (stereo not given) | -35.8% [at 42.5 µM] |
| CC(C)(C)CC(C)(C)c1ccccc1O | 1.59% |
| O=C1OC(=O)c2cccc3cccc1c23 | -2.65% |
| CCC(C)c1cc([N+](=O)[O-])cc([N+](=O)[O-])c1OC(=O)OC(C)C (stereo not given) | -53.4% |
| COC(=O)C1=C(C)NC(C)=C(C(=O)OCCCN2CCC(c3ccccc3)(c3ccccc3)CC2)C1c1cccc([N+](=O)[O-])c1 (stereo not given) | -67.7% [at 42.5 µM] |
| CC(C)c1ccc(O)c(C(C)C)c1 | -4.92% |
| Cc1cc2c(C(C)C)c(O)c(O)c(C=O)c2c(O)c1-c1c(C)cc2c(C(C)C)c(O)c(O)c(C=O)c2c1O | -47.3% [at 42.5 µM] |
| CC(C)c1ccccc1N | 3.39% |
| O=C1c2c(O)ccc([N+](=O)[O-])c2C(=O)c2c([N+](=O)[O-])ccc(O)c21 | -80% |
| Clc1cc(Cl)c(-c2c(Cl)c(Cl)cc(Cl)c2Cl)cc1Cl | 21.1% [at 42.5 µM] |
| C/C=C/C(=O)C1=C(C)CCCC1(C)C | -5.63% |
| CCN(CC)c1cccc(C)c1 | 9.53% |
| CCC(C)C(=O)OC (stereo not given) | -4.99% |

| SMILES | activity change, positive = activation |
| --- | --- |
| Cn1cccc1 | -4.51% |
| CCCCOCC | -0.464% |
| CCCCCCCC/C=C\CCCCCCCC(=O)NCc1ccc(O)c(OC)c1 | -18.5% [at 42.5 µM] |
| CCC(C)(C)c1cc(O)c(C(C)(C)CC)cc1O | -67.5% |
| CCN(CC)c1ccc(N)cc1 | -77.3% |
| c1cc[nH]c1 | -5.69% |
| CCCCCCCCCCCCCCCC | 3.33% |
| CCc1cccc(CC)c1N(COC)C(=O)CS(=O)(=O)O | -4.79% |
| CCN=c1cc2oc3cc(NCC)c(C)cc3c(-c3ccccc3C(=O)OCC)c-2cc1C | -79.8% and -73.2% |
| CC(C)N=C(N)/N=C(\N)Nc1ccc(Cl)cc1 | -24.8% [at 42.5 µM] |
| CC(=O)OC(OC(C)=O)c1ccc([N+](=O)[O-])o1 | -81.4% |
| COC(=O)CC(C)CCC=C(C)C (stereo not given) | 1.82% |
| COc1ccccc1OCCNCC(O)COc1cccc2[nH]c3ccccc3c12 (stereo not given) | -52.7% [at 42.5 µM] |
| COC(=O)NCCC[Si](OC)(OC)OC | -7.77% |
| O=C(Nc1ccc(Cl)cc1)Nc1ccc(Cl)c(C(F)(F)F)c1 | -40.9% [at 42.5 µM] |
| CCCCCCCCCC(=O)N(C)C | 3.98% |
| CCOC(=O)[C@@](C)(N)Cc1ccc(O)c(O)c1 | -0.831% [at 42.5 µM] |
